Source: PubChem BioAssay (several laboratories)
Only some compounds are listed: those with a hit (about 2.6% of all), similar ones and a draw of the others.
TLR4 MyD88 comp = blocks binding of human TLR4 to MyD88. 200,000 tested, 0.18% active. AID 861. HeLa CL3-4 TLR4/MyD88 BLA complementation, FRET ratio. inhibition, % at 8.4 µM; in the data active = inhibition above about 25%
PRMT1 FP inh = inhibitors of human PRMT1 | AID 652257 | recombinant PRMT1, activity-based probe fluorescence polarization | Q99873 | inhibition, % at 2.79 µM | 370,000 tested, 1.3% active;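 active = inhibition above about 21% made by adding two undisclosed values, limit read from the data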
TLR9-MyD88 inh = blocks human TLR9 binding to MyD88. Q9NR96+Q99836. CHO BLA complementation TLR9-MyD88, CCF4 FRET ratio. inhibition, % at 4.98 µM. 340,000 tested, 0.21% active;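 active = inhibition above the mean over all tested compounds plus 3 SD, cut at about 21% in these data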
ABHD5-PLIN5 inh = inhibitors of human ABHD5-perilipin-5 interaction | Q00G26+Q8WTS1 | inhibition, % at 4 µM | 360,000 tested, 0.78% active | Split G. princeps luciferase complementation, luminescence, 4 h;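 active = inhibition above the mean inhibition across every tested compound plus 3 SD, cut at about 22% in these data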
Target sequence (Q00G26 whole entry, looked up): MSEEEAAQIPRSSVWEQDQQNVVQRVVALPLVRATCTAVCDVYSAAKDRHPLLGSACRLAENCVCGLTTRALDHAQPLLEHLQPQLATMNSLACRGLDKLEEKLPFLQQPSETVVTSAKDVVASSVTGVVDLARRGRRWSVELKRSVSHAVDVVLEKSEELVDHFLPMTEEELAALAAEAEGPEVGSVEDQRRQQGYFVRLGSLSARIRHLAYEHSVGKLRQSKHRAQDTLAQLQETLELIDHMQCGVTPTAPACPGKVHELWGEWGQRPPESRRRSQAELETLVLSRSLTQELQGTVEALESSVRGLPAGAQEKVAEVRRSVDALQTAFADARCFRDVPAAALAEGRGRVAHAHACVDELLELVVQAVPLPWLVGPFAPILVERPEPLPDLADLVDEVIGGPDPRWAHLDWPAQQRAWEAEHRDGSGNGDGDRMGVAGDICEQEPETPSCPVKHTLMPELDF
Target sequence (Q8WTS1 whole entry, looked up): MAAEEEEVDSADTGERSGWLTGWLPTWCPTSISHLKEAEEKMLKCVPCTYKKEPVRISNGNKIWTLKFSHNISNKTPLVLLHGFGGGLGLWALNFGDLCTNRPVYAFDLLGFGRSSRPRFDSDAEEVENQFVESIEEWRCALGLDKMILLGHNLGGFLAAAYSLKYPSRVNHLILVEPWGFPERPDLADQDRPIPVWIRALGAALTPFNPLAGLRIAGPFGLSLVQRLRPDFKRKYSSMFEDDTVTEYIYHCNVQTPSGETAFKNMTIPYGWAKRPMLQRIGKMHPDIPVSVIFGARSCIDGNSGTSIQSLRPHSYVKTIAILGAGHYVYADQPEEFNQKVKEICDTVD
NOD2-RIPK2 inh = NOD2-RIPK2 protein interaction inhibition; O43353; AID 624267; 360,000 tested, 0.38% active; inhibition, % at 4.98 µM; CHO BLA complementation NOD2-RIPK2, CCF4 ratio; in the data active = inhibition above about 21%
Granule exo inh = lytic granule exocytosis inhibition; TALL-104 LAMP-1 surface exposure, flow cytometry; cells stimulated with thapsigargin and PMA; inhibition, % at 10 µM; 360,000 tested, 0.66% active;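 active = inhibition above about 55%, limit read from the data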
Numbers stand for hits; i = inactive; nt = no result given.

SMILES	TLR4 MyD88 comp	PRMT1 FP inh	TLR9-MyD88 inh	ABHD5-PLIN5 inh	NOD2-RIPK2 inh	Granule exo inh
COc1ccc(NS(=O)(=O)c2cccc(C(=O)NCc3ccco3)c2)cc1	nt	23	i	i	i	i
Cc1cc2c(N)cccc2nn1	i	44	i	i	i	i
CC(C)C[C@@H](CN1CCCC1CN1C(=S)NC[C@@H]1Cc1ccc(O)cc1)N1C[C@H](Cc2ccc(O)cc2)N(CC2CCCCC2)C1=S (some centres not stated)	nt	i	i	i	i	57
CCOC(=O)c1c(-c2ccccc2)csc1NC(=O)C1CCCO1 (configuration not stated)	i	i	i	i	i	i
C[C@@H]1CN([C@H](C)CO)C(=O)CCCn2cc(nn2)CO[C@H]1CN(C)C(=O)Oc1ccccc1	nt	i	nt	nt	nt	nt
C[C@H]1CN([C@@H](C)CO)C(=O)CCCn2nncc2CO[C@@H]1CN(C)Cc1ccc2cccnc2c1	nt	i	nt	nt	nt	nt
COc1ccc(Cc2c(O)nc(SCC(C)C)[nH]c2=O)cc1	nt	i	i	i	i	i
N#C/C(=C/c1cn(-c2ccccc2)nc1-c1cccc(S(=O)(=O)N2CCOCC2)c1)C(=O)NCc1ccco1	i	23	i	i	i	i
Cc1cc(C)cc(C(=O)N[C@@H](C)C(=O)N2CCC3(CC2)NCCc2[nH]cnc23)c1	nt	i	i	i	i	i
COc1ccccc1/C=C1\SC(=S)N(CCC(=O)NCCc2ccc(O)cc2)C1=O	nt	i	i	i	i	88
COc1ccccc1C(=O)Nc1ccccc1N1CCCCC1	nt	i	i	i	i	67.1
C#CCNC(=O)C1=C[C@H](c2coc3ccccc3c2=O)C[C@H](OCCCCO)O1	i	i	i	i	i	i
O=C(CCl)Nc1cccc(S(=O)(=O)NC2=NCCCCC2)c1	nt	i	i	23	i	i
CCOC(=O)C1=CCN(S(=O)(=O)c2ccc(Cl)cc2)C1c1ccc(Br)cc1 (configuration not stated)	nt	i	nt	nt	nt	nt
CCOC(=O)C1=C(O)c2ccccc2C(=O)/C1=C\c1ccc(C)cc1	i	nt	i	i	i	97
CNC(=S)N/N=C/c1c(C)cccc1Cl	nt	i	i	i	i	i
N#CCCN(CCC#N)C(=O)C1c2ccccc2Oc2ccccc21	nt	48	i	i	i	i
CCOC(=O)C1=C(C)n2c(s/c(=C3\C(=O)Nc4ccccc43)c2=O)=NC1c1ccc(OC)cc1 (configuration not stated)	i	24	i	i	i	i
CCC(C)(C)c1ccc(OCCCC[n+]2cccc(C)c2)c(C(C)(C)CC)c1	i	i	i	23	i	i
CN1CCc2c(sc3c2C(=O)NC(c2ccccn2)N3)C1 (configuration not stated)	i	26.6	i	i	i	i
CN1CCN(c2ccc(NC(=S)NC(=O)/C=C/c3ccco3)cc2)CC1	nt	i	i	i	i	57
Cc1cccc(/C=C/c2nc3ccccc3c(=O)[nH]2)c1	i	i	i	i	i	i
COC(=O)N1Cc2ccnnc2CC1c1ccccc1-c1ccc(F)cc1 (configuration not stated)	nt	i	nt	nt	nt	nt
CCN1/C(=C/c2ccc3cccc(C)c3[n+]2CC)Sc2ccccc21	i	i	i	i	i	76
CN(C)c1ccc(/C=C(\C#N)C(=O)NCc2ccco2)cc1	i	nt	nt	nt	nt	nt
SMILES	TLR4 MyD88 comp	PRMT1 FP inh	TLR9-MyD88 inh	ABHD5-PLIN5 inh	NOD2-RIPK2 inh	Granule exo inh
C[C@H](O)[C@@H]1CN2CCc3ccc(-c4ccc5c(c4)OCO5)cc3[C@@H]2C[C@@H]1N(C)C(=O)c1ccco1	nt	i	nt	nt	nt	nt
COc1ccc(Cc2c(O)nc(SCC(=O)c3ccc(OC)cc3)[nH]c2=O)cc1	i	21.9	i	i	i	i
c1ccc(CCn2nnnc2CN2CCCc3ccccc32)cc1	i	25	i	i	i	i
O=C(COC(=O)c1ccccc1)Nc1ncc([N+](=O)[O-])s1	nt	25	i	i	i	i
O=C1CC(N2CCN(c3ccccc3Cl)CC2)C(=O)N1c1ccccc1 (configuration not stated)	i	24	i	i	i	i
COc1cc2c(cc1OC)CN(CCC(C)c1ccc(Cl)cc1)CC2 (configuration not stated)	nt	i	i	i	i	65
O=C(NC(=S)Nc1nc(-c2ccccc2)cs1)c1cccs1	i	i	i	i	i	i
Cn1c(=O)c2c(nc(N3CCN(Cc4ccccc4)CC3)n2CCCc2ccccc2)n(C)c1=O	i	i	i	i	i	i
CC/C(=C\C1CCCCC1)C(NP(=O)(c1ccccc1)c1ccccc1)c1ccccc1 (configuration not stated)	i	i	i	i	i	59
Nc1[nH]c(C(=O)c2ccc(Br)cc2)c(-c2ccc(Cl)cc2[N+](=O)[O-])c1C(=O)NCCc1c[nH]c2ccccc12	nt	i	nt	nt	nt	nt
NC(=S)N/N=C1\CCSc2ccc(Cl)cc21	nt	i	nt	i	i	73.2
CCOC(=O)c1c(-c2ccc(-c3ccccc3)cc2)csc1NC(=O)C1C2CCC(O2)C1C(=O)O (configuration not stated)	i	i	i	34	i	i
CC(C)(C)C(=O)Nc1ccc(Sc2ccc([N+](=O)[O-])cc2)cc1	i	i	i	i	i	i
COc1cc(C(c2c(O)nc(SC)[nH]c2=O)c2c(O)nc(SC)[nH]c2=O)cc(OC)c1OC	nt	i	i	i	i	i
